Values joined by “and” are separate entries in the source; they are usually repeats but may differ in a detail not shown here. Identical values can stand only once. Inconclusive results are not listed. Entries that show only a call come without a potency. A structure can be active in one record and inactive in another. Active and inactive are the calls of the source. Unless noted, calls come from the whole dose curve; as a rule, active = well fitted curve in the direction sought with a large enough effect in the repeat runs; inconclusive = weak or mixed curves; inactive = no such curve, though single readings can be large; an effect the other way counts as inactive or inconclusive.
Assays:
[1] = qHTS assay to identify small molecule agonists of the vitamin D receptor (VDR) signaling pathway - cell viability counter screen (AID 743224); note: nearly all actives have a fitted effect of over 50% in size; note: potency is the fitted concentration of half-maximal effect
Summary of the method: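 CellTiter-Glo viability readout on VDR-bla cells, measured after 16 h of compound treatment at 37C in the same wells.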

[2] = qHTS assay to identify small molecule agonists of the NFkB signaling pathway (AID 1159509; active = well fitted curve in the direction sought with a large enough effect in the signal ratio in the repeat runs, not every such curve was filed as active; the % refers to the signal ratio; note: series mostly up to about 61 µM)
Summary of the method: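 Beta-lactamase reporter assay run in quantitative high-throughput format on an NF-kB-responsive ME-180 line, with 5 hr compound treatment and a FRET-based blue/green fluorescence readout.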

[3] = qHTS assay to identify small molecule antagonists of the retinoid-related orphan receptor gamma (ROR-gamma) signaling pathway - cell viability counter screen (AID 1159520); note: nearly all actives have a fitted effect of over 50% in size; note: potency is the fitted concentration of half-maximal effect
Summary of the method: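 Cytotoxicity was read from cellular ATP (CellTiter-Glo luminescence) after 16 hr at 37 C with 1 uM doxycycline induction. The inducer was added 2 hr after compound transfer to Tet-on ROR gamma CHO cells.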

[4] = molecular target: Nuclear receptor ROR-gamma (Homo sapiens) (UniProt P51449); experiment: qHTS assay to identify small molecule antagonists of the retinoid-related orphan receptor gamma (ROR-gamma) signaling pathway (AID 1159521; note: nearly all actives have a fitted effect of over 50% in size; note: potency is the fitted concentration of half-maximal effect;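 for activity change, negative = inhibition: CHO cells with doxycycline inducible ROR-gamma driving an RORE luciferase reporter; top concentration of the series differs between compounds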)
Summary of the method: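 Inducible-expression reporter assay: doxycycline (1 uM final) switched on RORγ in CHO cells bearing a ROR response element-luciferase construct, with test compounds present from 2 h beforehand. Decreased luminescence after 16 h defined antagonist activity.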

[5] = qHTS assay to identify small molecule agonists of the AP-1 signaling pathway - cell viability counter screen (AID 1159525; calls by dose curve; note: nearly all actives have a fitted effect of over 55% in size; note: potency is the fitted concentration of half-maximal effect)
Summary of the method: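 Intracellular ATP by Cell Titer Glo luminescence (30 min, RT) in the same ME-180 AP-1-bla wells after the 5 h compound exposure at 37 °C. Normalised to tetra n-octyl ammonium bromide and DMSO controls.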

[6] = qHTS assay to identify small molecule antagonists of the vitamin D receptor (VDR) signaling pathway - cell viability counter screen (AID 743225); note: nearly all actives have a fitted effect of over 50% in size; note: potency is the fitted concentration of half-maximal effect
Summary of the method: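 Same-well multiplex: following 16 h treatment of HEK 293T cells carrying a UAS-driven beta-lactamase reporter with compound and agonist (3 nM final), and a 2 h FRET substrate step, CellTiter-Glo was added and luminescence read after 30 min.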

[7] = qHTS assay to identify small molecule agonists of the NFkB signaling pathway - cell viability counter screen (AID 1159515; calls by dose curve; note: series mostly up to about 61 µM; nearly all actives have a fitted effect of over 55% in size)
Summary of the method: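 Tox21 library compounds were tested for cytotoxicity against NFkB-bla ME-180 cells during a 5 hr exposure at 37 C. CellTiter-Glo luminescence served as the viability read-out.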

[8] = qHTS assay to identify small molecule agonists of the endoplasmic reticulum stress response signaling pathway (AID 1159516; active = well fitted activation curve with a large enough effect in the signal ratio in the repeat runs, not every such curve was filed as active; the % refers to the signal ratio)
Summary of the method: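 Fluorescence at 460 and 530 nm (405 nm excitation) reports beta-lactamase from an ER stress response element in HeLa cells treated 5 hr at 37 C.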

[9] = qHTS assay to identify small molecule agonists of the endoplasmic reticulum stress response signaling pathway - cell viability counter screen (AID 1159517; calls by dose curve)
Summary of the method: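 After overnight attachment, ESRE-bla HeLa cells were treated with Tox21 library compounds for 5 hr. CellTiter-Glo luminescence, read 30 min post-addition at room temperature, reported viability.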

[10] = qHTS assay to identify small molecule agonists of the AP-1 signaling pathway (AID 1159526; calls by dose curve)

| Compound | Potency [1] | outcome [2] | Potency [3] | Potency [4] | Potency [5] | Potency [6] | Potency [7] | Potency [8] | Potency [9] | Potency [10] | activity change, negative = inhibition [4] | activation [10] |
| --- | --- | --- | --- | --- | --- | --- | --- | --- | --- | --- | --- | --- |
| C1=CC2C3C=CC(C3)C2C1 (configuration not stated) | inactive | inactive | inactive | inactive | inactive |  |  |  |  |  |  |  |
| OC[C@H]1O[C@H](O[C@]2(CCl)O[C@H](CCl)[C@@H](O)[C@@H]2O)[C@H](O)[C@@H](O)[C@H]1Cl | inactive |  | inactive | inactive | inactive | inactive | inactive | inactive | inactive | inactive |  |  |
| NC(=O)n1c(O)c(C(=O)c2cccs2)c2cc(Cl)ccc21 |  | inactive |  | 6.68 µM (active) | inactive | inactive |  |  | inactive | inactive |  |  |
| NS(=O)(=O)c1cc2c(cc1Cl)NCNS2(=O)=O | inactive |  | inactive | inactive | inactive | inactive | inactive | inactive | inactive | inactive |  |  |
| Nc1ccc([N+](=O)[O-])cc1O |  | inactive | inactive | inactive | inactive |  |  |  |  | inactive |  |  |
| NC(CO)(CO)CO | inactive |  | inactive | inactive | inactive | inactive | inactive | inactive | inactive | inactive |  |  |
| O=C(Nc1ncc([N+](=O)[O-])s1)c1cccs1 |  | inactive | 13.3 µM (active) | inactive |  |  |  |  |  |  |  |  |
| CC(=O)Nc1c(I)c(NC(C)=O)c(I)c(C(=O)O)c1I |  |  | inactive | inactive | inactive |  | inactive | inactive | inactive | inactive |  |  |
| CN(C)CCOC(C)(c1ccccc1)c1ccccn1 (configuration not stated) | inactive |  | inactive | inactive | inactive | inactive | inactive | inactive | inactive | inactive |  |  |
| Cn1c(=O)c2c(ncn2C)n(C)c1=O | inactive |  | inactive | inactive | inactive | inactive | inactive | inactive | inactive | inactive |  |  |
| CCN(CC)C(=O)c1cccc(C)c1 | inactive |  | inactive | inactive | inactive | inactive | inactive | inactive | inactive | inactive |  |  |
| CN[C@H]1CC[C@@H](c2ccc(Cl)c(Cl)c2)c2ccccc21 | 13.3 µM (active) | inactive | inactive | inactive | inactive | 23.9 µM (active) |  |  |  |  |  |  |
| Nc1ccc2c(c1)CN1C(=O)c3ccccc3C1=N2 | inactive | inactive |  |  |  | inactive |  |  | inactive |  | -8.87% [at 19 µM] (inactive) | -1.9% [at 15.8 µM] (inactive) |
| O=C1O[C@H]([C@@H](O)CO)C(O)=C1O | inactive |  | inactive | inactive | inactive | inactive | inactive | inactive | inactive | inactive |  |  |
| CCN(Cc1c(F)cccc1Cl)c1c([N+](=O)[O-])cc(C(F)(F)F)cc1[N+](=O)[O-] | inactive | inactive | inactive | inactive |  |  |  |  |  |  |  |  |
| NC1CCCCC1 | inactive |  | inactive | inactive | inactive | inactive | inactive | inactive | inactive | inactive |  |  |
| C=C1CC[C@H](O)C/C1=C\C=C1/CCC[C@]2(C)[C@@H]([C@H](C)CCCC(C)C)CC[C@@H]12 |  | inactive | 60.6 µM (active) |  | inactive |  |  |  |  |  |  |  |
| O=C1NS(=O)(=O)c2ccccc21 | inactive |  | inactive | inactive | inactive | inactive | inactive | inactive | inactive | inactive |  |  |
| COc1ccc(C(Cl)=C(c2ccc(OC)cc2)c2ccc(OC)cc2)cc1 | inactive |  | inactive | 19.2 µM (active) | inactive | inactive | inactive | inactive | inactive | inactive |  |  |
| O=C(O)c1ccccc1 | inactive |  | inactive | inactive | inactive | inactive | inactive | inactive | inactive | inactive |  |  |
| COc1ccc(OC(F)(F)F)cc1CN[C@H]1CCCN[C@H]1c1ccccc1 | 54.9 µM (active) | inactive | inactive |  |  | 49 µM (active) |  |  | inactive |  |  |  |
| Nc1ccc(O)c([N+](=O)[O-])c1 |  | inactive | inactive | 8.63 µM (active) | inactive |  |  |  |  |  |  |  |
| CN1[C@@H]2CC(OC(=O)[C@H](CO)c3ccccc3)C[C@H]1[C@@H]1O[C@@H]12 (some centres not stated) | inactive |  | inactive | inactive | inactive | inactive | inactive | inactive | inactive | inactive |  |  |

| Compound | Potency [1] | outcome [2] | Potency [3] | Potency [4] | Potency [5] | Potency [6] | Potency [7] | Potency [8] | Potency [9] | Potency [10] | activity change, negative = inhibition [4] | activation [10] |
| --- | --- | --- | --- | --- | --- | --- | --- | --- | --- | --- | --- | --- |
| C1CCC(C(CC2CCCCN2)C2CCCCC2)CC1 (configuration not stated) |  | inactive | 26.6 µM (active) |  | 23.9 µM (active) | 21.3 µM (active) |  |  |  |  |  |  |
| O=CC(=O)c1ccccc1 | inactive | inactive | inactive |  | inactive | inactive |  |  |  |  |  |  |
| Nc1c(N=Nc2ccc(-c3ccc(N=Nc4cc(S(=O)(=O)O)c5ccccc5c4N)cc3)cc2)cc(S(=O)(=O)O)c2ccccc12 | inactive | inactive |  |  | inactive | inactive |  |  |  |  |  |  |
| COc1cccc(O)c1O | 57.1 µM (active) | inactive |  | 63.5 µM (active) | inactive | inactive |  |  | inactive |  |  |  |
| CCCCC1(COC(=O)CCC(=O)O)C(=O)N(c2ccccc2)N(c2ccccc2)C1=O | inactive |  | inactive | inactive | inactive | inactive | inactive | inactive | inactive | inactive |  |  |
| COc1ccc2cc(S(=O)(=O)N[C@H](CC(=O)N[C@H](Cc3ccc(CN4[C@H](C)CCC[C@@H]4C)cc3)C(=O)N(C)C(C)C)c3ccc4c(c3)OCO4)ccc2c1 | 52 µM (active) | inactive |  | 13 µM (active) |  | 20.7 µM (active) |  |  |  |  |  |  |
| CN1CCc2cccc3c2[C@H]1Cc1ccc(O)c(O)c1-3 | 49.5 µM (active) and 16.3 µM (active) and 26.6 µM (active) |  | 69.3 µM (active) | 27.6 µM (active) and 20.4 µM (active) and inactive | inactive | 49.5 µM (active) and 11.5 µM (active) | inactive | inactive | inactive | inactive |  |  |
| CC(=O)C(=O)O | inactive |  | inactive | inactive | inactive | inactive | inactive | inactive | inactive | inactive |  |  |
| CCCCC(CC)C(=O)O (configuration not stated) | inactive |  | inactive | inactive | inactive | inactive | inactive | inactive | inactive | inactive |  |  |
| Cc1cccc(C)c1 | inactive |  | inactive | inactive | inactive | inactive | inactive | inactive | inactive | inactive |  |  |
| C=CCc1ccc(O)c(OC)c1 | inactive |  | inactive | inactive | inactive | inactive | inactive | inactive | inactive | inactive |  |  |
| CC(C)C(=O)Nc1ccc([N+](=O)[O-])c(C(F)(F)F)c1 | inactive |  | inactive | 28.1 µM (active) and 10.9 µM (active) and 33.5 µM (active) | inactive | inactive | inactive | inactive | inactive | inactive |  |  |
| CCCC[P+](CCCC)(CCCC)CCCC | inactive |  | inactive | inactive | inactive | inactive | inactive | inactive | inactive | inactive |  |  |
| C[C@](N)(Cc1ccc(O)c(O)c1)C(=O)O | inactive |  | inactive | inactive | inactive | inactive | inactive | inactive | inactive | inactive |  |  |
| CS(=O)(=O)OCCCCOS(C)(=O)=O | inactive |  | inactive | inactive | inactive | inactive | inactive | inactive | inactive | inactive |  |  |
| Cc1ncc([N+](=O)[O-])n1CCO | inactive |  | inactive | inactive | inactive | inactive | inactive | inactive | inactive | inactive |  |  |
| O=C1NC(=O)C(c2ccccc2)(c2ccccc2)N1 | inactive |  | inactive | inactive | inactive | inactive | inactive | inactive | inactive | inactive |  |  |
| NS(=O)(=O)O | inactive |  | inactive | inactive | inactive | inactive | inactive | inactive | inactive | inactive |  |  |
| CCCCNC(=O)NS(=O)(=O)c1ccc(C)cc1 | inactive |  | inactive | inactive | inactive | inactive | inactive | inactive | inactive | inactive |  |  |
| CC(C)NCC(O)c1ccc(O)c(O)c1 (configuration not stated) | inactive |  | inactive | inactive | inactive | inactive | inactive | inactive | inactive | inactive |  |  |
| NC(=O)c1cccnc1 | inactive |  | inactive | inactive | inactive | inactive | inactive | inactive | inactive | inactive |  |  |
| CN1CCC[C@H]1c1cccnc1 | inactive |  | inactive | inactive | inactive | inactive | inactive | inactive | inactive | inactive |  |  |
| CCCCCCCC(=O)OCC(COC(=O)CCCCCCC)OC(=O)CCCCCCC | inactive |  | inactive | inactive | inactive | inactive | inactive | inactive | inactive | inactive |  |  |

Reference: PubChem BioAssay (Tox21)
